FadD28 binding: M. tuberculosis FadD28 bisubstrate binding inhibition; inhibition, % at 12.5 µM; 360,000 compounds, 0.22% hits; AID 588549; FadD28 bisubstrate probe binding, fluorescence polarization; in the data active = inhibition above about 8.5%, passing the limit was not always enough
Y pestis TopoI: Y. pestis Topo-I inhibition via cleavage products; activity, % at 10 µM; Y. pestis Topo-I cleavage product accumulation, plate reader; AID 504884; 360,000 compounds, 0.064% hits; in the data active = activity above about 50%, passing the limit was not always enough
Vc quorum ag: quorum light induction in luxS cqsA deficient V. cholerae | V. cholerae BH1578 lux reporter, luminescence, 6 h | activation, % at 18.7 µM | 350,000 compounds, 0.16% hits; in the data active = activation mostly above about 9.7%, no sharp cut-off
TcdB inh: inhibitors of Clostridioides difficile toxin B glycohydrolase | inhibition, % at 9.99 µM | P18177 | TcdB glycohydrolase enzymatic assay, plate reader | 350,000 compounds, 0.24% hits; in the data active = inhibition above about 10%
Mtb BioA inh: BioA (M. tuberculosis) enzyme inhibition; inhibition, % at 9.99 µM; AID 602481; purified M. tuberculosis BioA enzyme, plate reader; 360,000 compounds, 0.096% hits; in the data active = inhibition above about 40%
Large screens that a line does not name were inactive. Only some compounds are listed: those with a hit (about 0.58% of all), similar ones and a draw of the others.

O=C1c2cc(O)cc(O)c2C(=O)c2c1cc(O)c([C@@H](CO)CCO)c2O	FadD28 binding 19.8
COc1ccc(C(CNC(=O)c2oc3ccc(OC)cc3c2C)N2CCCC2)cc1 (stereo not given)	TcdB inh 12
CC1=NN(c2ccccc2)C(=O)/C1=C/c1c(O)n(-c2ccc(F)cc2)[nH]c1=O	FadD28 binding 19 (no result: TcdB inh)
C[C@H]1CCCCO[C@H](CN(C)C(=O)Nc2ccccc2)[C@@H](C)CN([C@@H](C)CO)C(=O)c2cc(NC(=O)Nc3ccc(F)cc3)ccc2O1	none (no result: FadD28 binding, Y pestis TopoI, Vc quorum ag)
CCCCCCCCN1[C@@H](CC(=O)OCC)c2cc(C(F)(F)F)ccc2S1(=O)=O	Y pestis TopoI 70.2
COCC#Cc1cnc2c(c1)C(=O)N([C@H](C)CO)C[C@@H](C)[C@@H](CN(C)Cc1ccccc1)O2	none (no result: FadD28 binding, Y pestis TopoI, Vc quorum ag)
COc1ccc(S(=O)(=O)Nc2ccc3oc(C)c(C(=O)O)c3c2)cc1	TcdB inh 14.8
C[C@@H]1CN([C@@H](C)CO)C(=O)c2cc(NC(=O)C3CC3)ccc2O[C@H]1CN(C)Cc1ccc(C(=O)O)cc1	none (no result: FadD28 binding, Y pestis TopoI, Vc quorum ag)
CCOc1ccc(C=NNc2ccc(S(=O)(=O)Nc3ccccc3C(=O)O)cc2[N+](=O)[O-])cc1OC	FadD28 binding inconclusive (no result: Vc quorum ag, TcdB inh, Mtb BioA inh)
Oc1ccc(/C=N/NC(=S)Nc2cccnc2)cc1O	TcdB inh 25.6 (no result: Mtb BioA inh)
CC(C)(c1cc(Br)c(O)c(Br)c1)c1cc(Br)c(O)c(Br)c1	FadD28 binding 20
Cc1nn(-c2ccccc2Cl)c(Cl)c1/C=N/Nc1cccc(C(=O)O)c1	FadD28 binding 15.9 (no result: TcdB inh, Mtb BioA inh)
CC(Sc1nc2ccccc2n1C)C(=O)Nc1ccc(N2CCOCC2)cc1 (stereo not given)	TcdB inh 12.9 (no result: Mtb BioA inh)
C[C@@H]1CN([C@H](C)CO)C(=O)c2cc(NC(=O)Nc3ccc(C(F)(F)F)cc3)ccc2O[C@H]1CN(C)S(=O)(=O)c1cccs1	FadD28 binding 20.9
CCOC(=O)c1sc(NC(=O)Nc2ccc(Cl)cc2)cc1C	FadD28 binding 24.8 (no result: TcdB inh)
C[C@@H]1CN([C@@H](C)CO)C(=O)Cc2cc(NC(=O)Nc3ccc(C(F)(F)F)cc3)ccc2O[C@H]1CN(C)C(=O)Nc1ccccc1	none (no result: FadD28 binding, Y pestis TopoI, Vc quorum ag)
Cc1ccc(S(=O)(=O)N[C@H]2CC[C@@H](CCNC(=O)C3CC3)O[C@H]2CO)cc1	none (no result: FadD28 binding, Y pestis TopoI, Vc quorum ag)
COCCCn1c(-c2ccc(OC)cc2)cc(C(=O)NC2CCCCCCC2)c1C	Y pestis TopoI 56.1 (no result: Mtb BioA inh)
Cc1nc(N)nc(-c2ccccc2O)n1	Vc quorum ag 17 (no result: TcdB inh)
CCc1cccc2c(C(=O)Cn3nnc(-c4ccc(OC)c(OC)c4)n3)c[nH]c12	FadD28 binding 73 (no result: TcdB inh)
CC(SCc1cc(=O)n2c([nH]c3ccccc32)c1C#N)C(=O)O (stereo not given)	FadD28 binding 10.3
O=C(C[C@H]1CC[C@@H](NC(=O)NC2CCCC2)[C@@H](CO)O1)NCc1ccc(F)cc1	none (no result: FadD28 binding, Y pestis TopoI, Vc quorum ag)
Cc1oc2ccc(NS(=O)(=O)c3ccc(F)cc3)cc2c1C(=O)O	none
CC(C)c1cn(CC[C@@H]2CC[C@H](NC(=O)C3CCCC3)[C@@H](CO)O2)nn1	none (no result: FadD28 binding, Y pestis TopoI, Vc quorum ag)
Cc1cccc(NC(=O)C2CCCN(c3cnccn3)C2)c1 (stereo not given)	none
Cc1cccc(-c2ccc([C@@H]3[C@H]4CN(C(=O)CN5CCOCC5)CC(=O)N4[C@H]3CO)cc2)c1	none (no result: FadD28 binding, Y pestis TopoI, Vc quorum ag, Mtb BioA inh)
COc1ccc(C(=O)NCc2ccc(C)cc2)cc1S(=O)(=O)N1CCCc2ccccc21	FadD28 binding 9.9 (no result: TcdB inh)
O=c1cc(CSc2ccc(Cl)cc2)[nH]c2[nH]n(-c3ccccc3)c(=O)c12	FadD28 binding inconclusive
CCOc1ccc2ccccc2c1/C=N/NC(=O)c1ccncc1	TcdB inh 11
CC(=O)Nc1ccc(C=NNc2ccc(S(=O)(=O)Nc3ccccc3C(=O)O)cc2[N+](=O)[O-])cc1	FadD28 binding 27.5
O=C(C1CC1)N1CC(=O)N2[C@H](CO)[C@H](c3ccc(-c4ccccc4F)cc3)[C@H]2C1	none (no result: FadD28 binding, Y pestis TopoI, Vc quorum ag, Mtb BioA inh)
CC(OC(=O)C1=COCCO1)C(=O)c1ccc(Br)cc1 (stereo not given)	TcdB inh 14
C[C@@H]1CN([C@@H](C)CO)C(=O)c2cc(NC(=O)Nc3ccc(F)cc3)ccc2O[C@@H]1CN(C)CC1CCCCC1	none (no result: FadD28 binding, Y pestis TopoI, Vc quorum ag)
COc1cccc(C(=O)COC(=O)c2ccc(NC(=O)c3ccccc3)cc2)c1	TcdB inh 22
O=C(O)c1cccnc1Sc1ccccc1Cl	none
CCCCn1c(-c2ccsc2)nc2c1c(=O)[nH]c(=O)n2CCC	none (no result: TcdB inh)
COc1ccc(/C=C/C(=O)N(C)CC(=O)Nc2cccc(F)c2)cc1S(=O)(=O)N1CCCCC1	none
CCc1cc(=O)n2c([nH]c3ccccc32)c1C#N	none (no result: TcdB inh)
CC(=O)c1ccc(C(=O)N2CCCC(C(=O)c3cc(F)ccc3F)C2)s1 (stereo not given)	none
CCSc1nnc(NC(=O)c2ccco2)s1	none (no result: TcdB inh)
CC(Cl)C(=O)c1c(N)n(C)c(=O)n(C)c1=O (stereo not given)	none (no result: Mtb BioA inh)
COc1ccc2c3c([nH]c2c1)[C@H](CO)N(C(=O)CC1CC1)CC31CCN(Cc2cccnc2)CC1	none (no result: FadD28 binding, Y pestis TopoI, Vc quorum ag, Mtb BioA inh)
CCOc1ccc(CCNC(=O)c2ccc3c(=O)[nH]c4c(C(=O)NC(C)C)sc(=S)n4c3c2)cc1	FadD28 binding 21
CCOc1ccc(NS(=O)(=O)c2ccc(Cl)c(N=Nc3c(O)[nH]c(=S)[nH]c3=O)c2)cc1Br	FadD28 binding 14.7
COc1ccc(OC)c(NC(=O)CN=[N+]=[N-])c1	none (no result: FadD28 binding, Y pestis TopoI, Vc quorum ag, Mtb BioA inh)
CC(C)(C)OCC(O)CN1CCN(C(=O)c2ccccc2)CC1 (stereo not given)	TcdB inh 11.8
O=c1cc2c(=O)oc3cc(O)c(O)oc3c2c(O)c1O	FadD28 binding 10.6
CCC(C(=O)NC1CCCC1)n1c(-c2cc3ccccc3[nH]2)nc2ccccc21 (stereo not given)	none (no result: FadD28 binding, Y pestis TopoI, Vc quorum ag, Mtb BioA inh)
COc1ccc(CCN(C)C/C=C/c2ccccc2[N+](=O)[O-])cc1OC	none
COc1ccc(N=Nc2cc(OC)c(N)cc2OC)cc1	TcdB inh 10.5
CCCNC(=O)N1C[C@@H](C)[C@H](OC)CN(C)C(=O)c2ccc(NS(C)(=O)=O)cc2OC[C@@H]1C	none (no result: FadD28 binding, Y pestis TopoI, Vc quorum ag)
Cc1ccc(S(=O)(=O)/N=C(\N)Nc2nc(C)c3ccc(C)cc3n2)cc1	none (no result: TcdB inh, Mtb BioA inh)
CCNC(=O)[C@H]1[C@H](CO)[C@H]2Cn3c(ccc(-c4ccccc4)c3=O)[C@H]2N1CC	TcdB inh 14.3 (no result: FadD28 binding, Y pestis TopoI, Vc quorum ag)
COc1ccc(C2=NS(=O)(=O)N(C)C(C(=O)NCc3ccc4c(c3)OCO4)=C2)cc1	TcdB inh 100.5
CC(=O)c1cccc(NC(=O)NC2CCCCCCC2)c1	FadD28 binding 15.0
COCCCN1C(=O)c2ccc(C(=O)Nc3cccc(OC)c3)cc2C1=O	none (no result: TcdB inh)

Bioassay records: PubChem BioAssay, Broad Institute
